In PubChem BioAssay AID651640 (Broad Institute, 2012):
Screen size: about 350,000 compounds; about 6,000 (1.7%) were called active. Inconclusive results (about 5%) are left out. What follows is part of a selection rich in actives, with near analogues and random picks from the rest. A number with no mark means an inactive call. No stated cut-off is given here; in the data, active means CPE inhibition above about 20% (passing the limit was not always enough); inconclusive means no clear call, values can overlap the other calls; tested in BHK-21 cells.

Assay: inhibitors of DENV2 cytopathic effect, primary screen, cell-based, plate reader, single concentration (AID 651640);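 further: 0% = median of neutral control wells and 100% = median of positive control wells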
Settings: DENV2-infected cells, cytopathic effect rescue, at 9.99 µM, hits give high values

Compound	CPE inhibition
COc1ccc(S(=O)(=O)N(C)C[C@H]2OCCCC[C@H](C)Oc3ccc(NC(=O)Nc4ccc5c(c4)OCO5)cc3C(=O)N([C@@H](C)CO)C[C@@H]2C)cc1	-7.54%
C[C@H]1CN([C@@H](C)CO)C(=O)c2cccc(NS(=O)(=O)c3ccc(F)cc3)c2O[C@@H]1CN(C)Cc1ccncc1	0.612%
COc1ccc(CCNC(=S)N2CCN(S(=O)(=O)c3ccc(Cl)cc3)CC2)cc1	0.363%
CN1C[C@@H]2[C@H](c3ccccc31)[C@H](CO)N2C(=O)Nc1ccc(F)cc1	-5.89%
CCOC(=O)c1cccc(NC(=O)CN2C(=O)C3CC=CCC3C2=O)c1 (centres undefined)	76% (active)
O=C(c1cccc(F)c1)N1C[C@H]2[C@@H](c3ccccc31)[C@@H](CO)N2C(=O)Cc1ccccc1	-5.94%
CCCNC(=O)N1C[C@H](C)[C@H](OC)CN(C)C(=O)c2cc(NC(=O)CC)ccc2OC[C@H]1C	-0.559%
O=C(NCC[C@H]1CC[C@@H](NC(=O)C2CC2)[C@H](CO)O1)c1ccc(F)cc1	-2.58%
CN(C)C(=O)c1cccc(-c2ccc([C@H]3[C@H](CO)N4C(=O)CN(C(=O)Cc5ccccc5)C[C@@H]34)cc2)c1	4.14%
CC(C)(C)[S@](=O)N1Cc2cc(C(=O)N3CCCCC3)nc(-c3cccc(-c4ccccc4F)c3)c2[C@@H]1CCO	1.74%
O=C(O)/C=C/c1cn(-c2ccccc2)nc1-c1cccs1	21.7% (active)
Cc1noc(C)c1NC(=O)Nc1ccc2c(c1)C(=O)N([C@H](C)CO)C[C@H](C)[C@H](CN(C)C(=O)C1CCCCC1)OCCCC[C@@H](C)O2	-8%
COc1cccc(S(=O)(=O)N[C@H]2C=C[C@H](CC(=O)NCc3ccc(Cl)cc3)O[C@@H]2CO)c1	23.8% (active)
C[C@H](NC(=O)C[C@@H]1C[C@@H]2c3cc(NS(=O)(=O)c4ccc(F)cc4)ccc3O[C@@H]2[C@@H](CO)O1)c1ccccc1	2.95%
CCO[C@H]1OC(C(=O)O)=C[C@@H](C2CCCCC2)[C@@H]1CCCO	45.4% (active)
Cc1ccc(S(=O)(=O)N2C[C@]3(O)C[C@@H]4C(=O)N(c5ccccc5)C(=O)[C@@H]4C[C@]3(OC(=O)NC3CC3)C2)cc1	0.334%
O=C(NCc1ccccc1)C1CCN(C(=O)Cc2ccccc2)CC1	-10.5%
COc1ccc2c3c([nH]c2c1)[C@H](CO)N(Cc1nccs1)CC31CCN(Cc2ccncc2)CC1	6.23%
CCOC(=O)C1(Cc2ccccc2C)CCCN(C(=O)CN2C(=O)CSC2=O)C1 (centres undefined)	1.33%
C[C@@H]1CN([C@H](C)CO)C(=O)Cc2cc(NC(=O)C3CCCCC3)ccc2O[C@@H]1CN(C)Cc1ccc(C(F)(F)F)cc1	31.3% (active)
COc1ccccc1C(=O)NCCC(=O)NN1C(=O)NC2(CCCCC2)C1=O	0.164%
C[C@@H]1CN([C@H](C)CO)C(=O)c2cc(C3=CCCCC3)cnc2O[C@@H]1CN(C)C(=O)c1ccc2c(c1)OCO2	-7.8%
O=C(NCCCN1CCCCC1)C1CC(=O)N(CCc2ccccc2)C1 (centres undefined)	4.06%

Compound	CPE inhibition
O=S(=O)(NC[C@H]1[C@@H](c2ccccc2)[C@@H](CO)N1CC1CC1)c1ccccc1	8.65%
Cc1noc(C)c1NC(=O)Nc1ccc2c(c1)CC(=O)N([C@H](C)CO)C[C@@H](C)[C@H](CN(C)S(=O)(=O)c1cccs1)O2	5.9%
O=C(NCc1cc(C(F)(F)F)cc(C(F)(F)F)c1)C1CC(c2cccc(F)c2)=NO1 (centres undefined)	23.7% (active)
C[C@@H]1CN([C@@H](C)CO)C(=O)c2cc(NC(=O)CCCN(C)C)ccc2O[C@@H](C)CCCCO[C@@H]1CN(C)S(=O)(=O)c1ccc(Cl)cc1	-4.63%
COc1ccc(/C=C/C(=O)c2c(O)cc(OC)cc2OC)cc1	-8.14%
CN1C(=O)c2cc(NC(=O)Cc3ccccc3)ccc2OC[C@H]2O[C@H](CC(=O)NCc3ccc(Cl)cc3)CC[C@H]21	-3.46%
O=C(c1ccccc1F)N1C[C@H]2[C@@H](c3ccccc31)[C@@H](CO)N2C(=O)c1ccc(F)cc1	-13.2%
CCCNC(=O)N1CC2(C1)CN(Cc1cccc(F)c1)[C@@H](CO)c1[nH]c3cc(OC)ccc3c12	136% (active)
C[C@@H]1CN([C@@H](C)CO)C(=O)c2cccc(NC(=O)Nc3ccc4c(c3)OCO4)c2O[C@@H]1CN(C)C(=O)Nc1ccc(F)cc1	16.1%
COCC(=O)N1CC[C@@H]2[C@@H](CO)Nc3ccc(-c4ccc(C(=O)N(C)C)cc4)cc3[C@@H]21	5.72%
CC=Cc1ccc2n(c1=O)C[C@@H]1[C@@H](CO)[C@H](C(=O)N3CCCCC3)[C@H]2N1C(=O)C1CCC1 (mixture of isomers)	1.43%
Cc1cc(C(=O)NNC(=O)c2ccccc2O)c(C)o1	-2.62%
CCCNC(=O)C[C@@H]1CC[C@@H]2[C@H](COc3ccc(NC(=O)C4CCOCC4)cc3C(=O)N2C)O1	11.7%
Nc1nc(SCC(=O)Nc2cc(C(F)(F)F)ccc2Cl)[nH]c(=O)c1NC(=O)c1ccco1	-1.74%
CCC(CC)COC(=O)C1=C(C)NC(=O)NC1c1ccc([N+](=O)[O-])cc1 (centres undefined)	4.17%
CNC[C@@H]1Oc2cc(C#CCC3CCCC3)ccc2S(=O)(=O)N([C@H](C)CO)C[C@H]1C	18.9%
CO[C@@H]1CN(C)C(=O)c2cc(NS(=O)(=O)c3ccc(Cl)cc3)ccc2OC[C@H](C)NC[C@@H]1C	-4.08%
COC(=O)CN1C(=O)[C@H]2[C@@H](/C=C/c3ccccc3)N3C(=O)CN(CC4CC4)C(=O)[C@@]3(Cc3ccccc3)[C@H]2C1=O	51% (active)
CN(C)C(=O)[C@@H]1[C@@H](CO)[C@@H]2Cn3c(cccc3=O)[C@@H]2N1C(=O)C1CCC1	-0.032%
Cc1noc(C)c1NC(=O)Nc1ccc2c(c1)C(=O)N([C@@H](C)CO)C[C@H](C)[C@H](CN(C)Cc1ccc(-c3ccccc3)cc1)O2	-1.16%
CC(C)(C)NC(=O)C(CCc1ccccc1)n1c(=O)c(-c2ccccc2)nc2ccccc21 (centres undefined)	8.63%
C[C@H](CO)N1C[C@H](C)[C@@H](CN(C)S(=O)(=O)c2cn(C)cn2)OCCCC[C@H](C)Oc2ccc(NC(=O)Cc3ccccc3)cc2C1=O	123% (active)
COc1cccc(-c2ccc3c(c2)O[C@H](CN(C)C(=O)c2ccccc2F)[C@@H](C)CN([C@@H](C)CO)S3(=O)=O)c1	-3.52%

Compound	CPE inhibition
CCCN1C[C@@H](C)[C@@H](OC)CN(C)C(=O)c2ccc(NC(=O)CC(F)(F)F)cc2OC[C@H]1C	1.09%
O=C(C1CCCCC1)N1CC2(C1)[C@H](c1ccccc1)[C@@H](CO)N2CCC(F)(F)F	34.6% (active)
O=C(c1cccnc1)N1CC[C@H]2[C@H](CO)Nc3ccc(-c4ccc(F)cc4)cc3[C@H]21	1.83%
CCCNC(=O)C1(C)CCCN(Cc2cccc(C(F)(F)F)c2)C1 (centres undefined)	10.8%
C[C@H](CO)N1C[C@H](C)[C@H](CN(C)S(C)(=O)=O)Oc2ccc(NC(=O)c3ccncc3)cc2CC1=O	-1.49%
Cc1noc(C)c1S(=O)(=O)Nc1ccc2c(c1)C(=O)N([C@@H](C)CO)C[C@H](C)[C@H](CN(C)CC1CCCCC1)OCCCC[C@H](C)O2	-11.5%
CNC[C@@H]1Oc2cc(C#CC3CCCC3)ccc2S(=O)(=O)N([C@@H](C)CO)C[C@@H]1C	3.46%
Cc1ccc(S(=O)(=O)N(Cc2cccc([N+](=O)[O-])c2)C(=O)N2CCN(C)CC2)cc1	56.8% (active)
C[C@@H]1CCCCO[C@@H](CN(C)S(=O)(=O)c2ccc(F)cc2)[C@@H](C)CN([C@@H](C)CO)C(=O)c2cc(NS(=O)(=O)c3cccs3)ccc2O1	12.7%
C[C@H](CO)N1C[C@H](C)[C@@H](CN(C)C(=O)CCC(F)(F)F)OCCCC[C@H](C)Oc2ccc(NC(=O)C3CCCCC3)cc2C1=O	-0.808%
O=C(C[C@H]1C=C[C@@H](NC(=O)Nc2cc(F)ccc2F)[C@@H](CO)O1)NCc1ccc2c(c1)OCO2	3.1%
CC1(C(=O)NCc2ccco2)Cc2c(-c3ccc4c(c3)OCO4)ccnc2O1 (centres undefined)	7.65%
CCS(=O)(=O)Nc1ccc(C(=O)NCCSc2ccccc2)cc1	32% (active)
CCC(=O)N(C)C[C@H]1Oc2ncc(C#C[C@@H](C)O)cc2C(=O)N([C@@H](C)CO)C[C@H]1C	9.17%
COc1ccc(S(=O)(=O)N2C[C@@H](O)COC[C@H]3O[C@H](CC(=O)N[C@H]4CCN(Cc5ccccc5)C4)CC[C@@H]32)cc1	13.5%
C[C@@H](O)C#Cc1ccc([C@H]2[C@H](CO)N3CCCCN(C(=O)c4ccc(F)cc4)C[C@@H]23)cc1	22.8% (active)
C[C@@H]1CCCCO[C@@H](CN(C)C(=O)NC2CCCCC2)[C@H](C)CN([C@@H](C)CO)C(=O)c2cc(NC(=O)Nc3ccc(F)cc3)ccc2O1	24.1% (active)
C/C=C/c1ccc([C@H]2[C@@H](CO)N(C(=O)NCCC)[C@H]2CN(C)C(C)=O)cc1	-22.2%
C[C@@H]1CN([C@H](C)CO)C(=O)Cc2cc(NC(=O)CCN3CCOCC3)ccc2O[C@H]1CN(C)CC1CC1	-0.438%
C[C@H](CO)N1C[C@H](C)[C@H](CN(C)C(=O)NC2CCCCC2)Oc2c(NC(=O)C3CC3)cccc2C1=O	20.6% (active)
Cc1ccc(S(=O)(=O)N[C@H]2CC[C@H](CC(=O)NCc3ccccc3F)O[C@@H]2CO)cc1	23.7% (active)
O=C(CN1CCOCC1)N1CCCCN2[C@H](CO)[C@H](c3ccc(-c4ccccc4)cc3)[C@@H]2C1	6.44%
O=C(c1ccccn1)N1CC2(C1)[C@@H](c1ccccc1)[C@@H](CO)N2C(=O)C1CCCCC1	4.48%
